Each structure is given as a SMILES string. Records with an inconclusive call do not appear. A call without a number means that no potency is given here. Active and inactive are the calls of the source. Calls follow the shape of the dose curve; as a rule, active = well fitted inhibition curve with a large enough effect; inconclusive = small, poorly fitted or top-dose-only effect; inactive = no such curve, though single readings can be large or run the other way. Peptide text beside a SMILES is read from it.

Here are results for 20 compounds from PubChem BioAssay (NCATS).

Sequence of Cytochrome P450 3A4 (Homo sapiens) (P08684 whole entry, looked up): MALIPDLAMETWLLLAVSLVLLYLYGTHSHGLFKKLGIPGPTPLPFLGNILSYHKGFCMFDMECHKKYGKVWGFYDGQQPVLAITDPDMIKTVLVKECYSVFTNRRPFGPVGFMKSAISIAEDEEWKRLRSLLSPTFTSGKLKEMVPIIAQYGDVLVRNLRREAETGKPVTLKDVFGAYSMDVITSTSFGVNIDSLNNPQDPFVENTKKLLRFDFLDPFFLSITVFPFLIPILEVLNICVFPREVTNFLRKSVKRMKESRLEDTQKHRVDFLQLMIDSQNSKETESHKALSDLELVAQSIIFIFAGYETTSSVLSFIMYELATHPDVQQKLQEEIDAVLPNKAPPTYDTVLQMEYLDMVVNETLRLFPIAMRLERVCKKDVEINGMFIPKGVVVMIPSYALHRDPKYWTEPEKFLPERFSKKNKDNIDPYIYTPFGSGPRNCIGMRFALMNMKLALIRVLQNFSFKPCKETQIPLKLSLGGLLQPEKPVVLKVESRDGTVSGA

The assay has as its target Cytochrome P450 3A4 (Homo sapiens) (UniProt P08684). In words: qHTS Assay for Inhibitors and Substrates of Cytochrome P450 3A4 (AID 884). Also: nearly all actives have a fitted effect of over 50% in size. Conditions: recombinant CYP3A4, Luciferin-PPXE luminescence; series mostly up to 57.1 µM. Summed up: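 Luminescent readout of luciferin produced by CYP3A4 (20 nM) dealkylation of Luciferin-PPXE, 25 uM (its KM). NADPH-driven reaction ran 60 min at RT after 10 min compound preincubation; data scaled to 57 uM ketoconazole as 100% inhibition.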
Background: qHTS replaces the single test concentration by a dilution series.
Regarding `CC(C)C1COc2cc3oc(=O)ccc3cc2O1` (stereo not given), the Potency result is “inactive”. On to `NC(N)=NCCCC(NC(=O)C(N)Cc1ccc(O)cc1)C(=O)O` (stereo not given), for which the Potency result was “inactive”.

As to `CC1CC[C@@]2(OC1)OC1CC3C4CC[C@@H]5CC(O)CC[C@@]5(C)C4CC[C@]3(C)C1C2C` (stereo not given in full), the Potency entry is “inactive”. `COc1c2ccccc2nc2occc12`: the Potency result was “inactive”. Turning to `COc1ccc2c(=O)c(CC(=O)O)coc2c1`, the Potency result is “inactive”. Turning to `CC1(C)OC2C(CO)OC(n3cnc4c(=O)[nH]cnc43)C2O1` (stereo not given), the Potency entry was “inactive”. `CCOC(=O)CCCCCCCCCCCCC1C=CCC1` (stereo not given): the Potency result was “inactive”.

`OCc1ccccc1O[C@H]1OC(CO)C(O)C(O)C1O` (stereo not given in full): the Potency result was “inactive”.

As to `COc1ccc(/C=C/c2cc(O)cc(O[C@H]3OC(CO)C(O)C(O)C3O)c2)cc1` (stereo not given in full), the Potency entry was “inactive”. In the case of `COc1c(O)cccc1O`, the Potency entry is “inactive”. As for `Nc1ncnc2[nH]c(=O)[nH]c12`, the Potency entry is “inactive”. With `NCC1CCCCC1CC(=O)O` (stereo not given), the Potency result is “inactive”. `C#CCCCCCCCCCCCC(=O)CC(O)COC(C)=O` (stereo not given): the Potency entry is “inactive”. `CCN1CCN(C(=O)NC(C(=O)NC2C(=O)N3C2SC(C)(C)C3C(=O)O)c2ccccc2)C(=O)C1=O` (stereo not given): the Potency result was “inactive”. For `CC(=O)N1CCCC1C(=O)O` (stereo not given), the Potency result is “inactive”. With `COc1c(O)cc2c(c1O)C1OC(CO)C(O)[C@H](O)[C@H]1OC2=O` (stereo not given in full), the Potency result is “inactive”. Consider `CC(C)CCCC(C)C1CCC2C3CC[C@H]4CC(=O)CC[C@@]4(C)C3CC[C@@]12C` (stereo not given in full), for which the Potency entry is “inactive”. On to `COc1cc(/C=C/C(=O)O)cc(OC)c1OC`, for which the Potency result is “inactive”. In the case of `CC(=O)NC(CC(=O)O)C(=O)NC(CCC(=O)O)C(=O)O` (stereo not drawn) (Ac-Asp-Glu-OH; configuration not given here) it was “inactive”; in that of `CC1(C)OC2C[C@](O)(C(N)=O)C[C@H](O)[C@H]2O1` (stereo not given in full), “inactive”.
